The results in this text go back to publication PMC4081100, “A DNA-binding-site landscape and regulatory network analysis for NAC transcription factors in Arabidopsis thaliana”.

Test in all cases: universal protein binding microarray (PBM); transcription factors of Arabidopsis thaliana; high values mean tight binding
Common to all, as to details: protein: recombinant; tags: GST; chain copies: 2; dsDNA, one strand shown

One assay deals with T1, GST-ANAC092(1-176) (Arabidopsis thaliana, UniProt Q9FKA0 1-176).
T1 sequence: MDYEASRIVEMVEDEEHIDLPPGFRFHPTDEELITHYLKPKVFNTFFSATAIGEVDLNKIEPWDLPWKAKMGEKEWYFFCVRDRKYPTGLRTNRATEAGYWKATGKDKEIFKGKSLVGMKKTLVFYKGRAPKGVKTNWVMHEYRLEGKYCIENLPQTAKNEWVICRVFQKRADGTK
A digest of the protocol: (§1)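 GST-tagged NAC-domain, full-length or DNA-binding-domain proteins were induced in cells, with zinc acetate added for zinc-finger proteins. They were purified on glutathione–Sepharose 4B and quantified by A280 or anti-GST western blot. Each was applied at 200 to 500 nM final, in duplicate, to custom all-10-mer Agilent 4 × 180K arrays made double-stranded by primer extension, with gapped and ungapped 8-mers scored. Binding is the normalised enrichment score (E-score).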

A further assay has as its target GST-NTL6(1-168) (Arabidopsis thaliana, UniProt Q9SCK6 1-168). The essentials:
as §1

Another assay addresses T2, GST-ANAC019 NAC domain (Arabidopsis thaliana, UniProt Q9C932 14-162).
T2 sequence: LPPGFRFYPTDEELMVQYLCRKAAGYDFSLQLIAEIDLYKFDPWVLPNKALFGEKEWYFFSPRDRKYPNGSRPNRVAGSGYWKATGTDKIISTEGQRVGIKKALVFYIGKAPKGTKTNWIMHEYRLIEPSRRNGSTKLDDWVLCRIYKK
A digest of the protocol: as §1

The target in a further assay is T3, GST-ANAC055(1-171) (Arabidopsis thaliana, UniProt Q9LDY8 1-171).
T3 sequence: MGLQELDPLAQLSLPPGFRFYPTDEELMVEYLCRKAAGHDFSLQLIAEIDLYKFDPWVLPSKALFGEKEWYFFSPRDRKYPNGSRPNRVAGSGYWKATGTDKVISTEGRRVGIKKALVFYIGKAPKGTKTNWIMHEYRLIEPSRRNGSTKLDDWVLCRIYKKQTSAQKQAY
The essentials:
as §1

The next assay concerns the target T4, GST-ATAF1 NAC domain (Arabidopsis thaliana, UniProt Q39013 7-158).
T4 sequence: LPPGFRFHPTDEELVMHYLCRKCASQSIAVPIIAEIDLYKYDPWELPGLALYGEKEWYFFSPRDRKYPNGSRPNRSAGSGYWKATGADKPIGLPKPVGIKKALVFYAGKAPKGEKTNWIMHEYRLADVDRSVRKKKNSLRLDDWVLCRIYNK
A digest of the protocol:
as §1

For assay [1], the target named is T5, GST-ANAC092(1-285) full length (Arabidopsis thaliana, UniProt Q9FKA0 1-285).
T5 sequence: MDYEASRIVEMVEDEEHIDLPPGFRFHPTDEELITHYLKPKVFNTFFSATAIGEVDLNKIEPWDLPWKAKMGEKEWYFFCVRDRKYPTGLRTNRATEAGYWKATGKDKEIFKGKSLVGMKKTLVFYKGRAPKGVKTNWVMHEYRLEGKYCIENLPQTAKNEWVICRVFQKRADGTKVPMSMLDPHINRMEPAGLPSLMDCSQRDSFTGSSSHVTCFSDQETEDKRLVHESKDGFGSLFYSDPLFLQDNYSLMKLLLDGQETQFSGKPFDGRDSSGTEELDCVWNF
The essentials: as §1

For a further assay, the target named is T6, GST-NAP(1-166) (Arabidopsis thaliana, UniProt O49255 1-166).
T6 sequence: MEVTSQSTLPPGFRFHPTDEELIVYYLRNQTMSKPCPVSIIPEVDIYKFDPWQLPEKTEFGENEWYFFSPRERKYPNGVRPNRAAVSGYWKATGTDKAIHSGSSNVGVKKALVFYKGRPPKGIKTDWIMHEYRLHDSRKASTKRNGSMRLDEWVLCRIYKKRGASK
A digest of the protocol:
as §1

The target of the next assay is T7, GST-NST2(1-184) (Arabidopsis thaliana, UniProt Q9M274 1-184).
T7 sequence: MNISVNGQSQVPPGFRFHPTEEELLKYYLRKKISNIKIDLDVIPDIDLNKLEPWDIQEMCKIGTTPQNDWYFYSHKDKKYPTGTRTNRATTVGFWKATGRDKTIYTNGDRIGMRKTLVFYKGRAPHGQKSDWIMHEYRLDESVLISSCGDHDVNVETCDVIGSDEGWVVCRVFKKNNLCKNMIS
The essentials: as §1

A further assay has as its target T8, GST-NTL8 NAC domain (Arabidopsis thaliana, UniProt Q9XIN7 14-156).
T8 sequence: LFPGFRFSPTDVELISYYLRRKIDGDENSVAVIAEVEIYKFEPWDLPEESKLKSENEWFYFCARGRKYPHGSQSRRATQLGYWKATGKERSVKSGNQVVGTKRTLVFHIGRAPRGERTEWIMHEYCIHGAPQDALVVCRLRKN
The essentials: as §1

In another assay the target is T9, GST-SND1(1-203) (Arabidopsis thaliana, UniProt Q9LPI7 1-203).
T9 sequence: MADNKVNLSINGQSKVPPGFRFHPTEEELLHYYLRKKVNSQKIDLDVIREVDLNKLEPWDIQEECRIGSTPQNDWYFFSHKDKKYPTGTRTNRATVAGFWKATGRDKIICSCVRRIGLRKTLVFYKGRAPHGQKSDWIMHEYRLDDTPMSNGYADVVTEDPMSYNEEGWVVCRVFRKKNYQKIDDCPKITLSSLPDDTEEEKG
A digest of the protocol: as §1

The target of a further assay is T10, GST-VND3 NAC domain (Arabidopsis thaliana, UniProt Q9FH59 12-162).
T10 sequence: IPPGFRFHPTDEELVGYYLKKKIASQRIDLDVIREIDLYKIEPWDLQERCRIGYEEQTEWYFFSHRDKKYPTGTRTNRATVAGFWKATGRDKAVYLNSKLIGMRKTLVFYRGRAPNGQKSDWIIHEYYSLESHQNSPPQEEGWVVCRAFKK
The essentials:
as §1

For the next assay, the target named is T11, GST-VND7 NAC domain (Arabidopsis thaliana, UniProt Q9C8W9 9-158).
T11 sequence: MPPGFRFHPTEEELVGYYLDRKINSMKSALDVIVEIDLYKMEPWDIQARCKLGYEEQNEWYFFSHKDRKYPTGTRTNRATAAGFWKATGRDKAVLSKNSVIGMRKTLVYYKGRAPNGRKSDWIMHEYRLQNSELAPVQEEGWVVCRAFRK
The essentials:
as §1

Sequence of GST-NTL6(1-168) (Q9SCK6 1-168): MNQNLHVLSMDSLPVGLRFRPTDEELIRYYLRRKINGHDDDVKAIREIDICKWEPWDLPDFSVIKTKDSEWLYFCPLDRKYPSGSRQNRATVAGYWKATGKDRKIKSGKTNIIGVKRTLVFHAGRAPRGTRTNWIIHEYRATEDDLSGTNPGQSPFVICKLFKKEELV

Take CACGTAAG: the binding signal with GST-ANAC092(1-176) amounted to 0.449 E-score; with GST-NTL6(1-168), 0.068 E-score; with GST-ANAC019 NAC domain, 0.463 E-score; with GST-ANAC055(1-171), 0.441 E-score; with GST-ATAF1 NAC domain, 0.349 E-score; in assay [1], 0.446 E-score. In addition, the binding signal in the assay with GST-NAP(1-166) was found to be 0.419 E-score; in the assay with GST-NST2(1-184) it was 0.201 E-score; in the assay with GST-NTL8 NAC domain, 0.17 E-score; in the assay with GST-SND1(1-203) it was 0.0778 E-score; with GST-VND3 NAC domain, 0.447 E-score; with GST-VND7 NAC domain, 0.447 E-score.
Regarding TTACGCAA, the binding signal with GST-ANAC092(1-176) was found to be 0.484 E-score; with GST-NTL6(1-168) it was 0.18 E-score; with GST-ANAC019 NAC domain it was 0.447 E-score; in the assay with GST-ANAC055(1-171), 0.335 E-score; in the assay with GST-ATAF1 NAC domain it was 0.375 E-score; in assay [1], 0.484 E-score. In addition, the binding signal with GST-NAP(1-166) amounted to 0.442 E-score; with GST-NST2(1-184) it was 0.437 E-score; in the assay with GST-NTL8 NAC domain, 0.18 E-score; with GST-SND1(1-203) it was 0.495 E-score; with GST-VND3 NAC domain, 0.457 E-score; in the assay with GST-VND7 NAC domain it was 0.468 E-score.
AACGTAAG: the binding signal with GST-ANAC092(1-176) is 0.32 E-score; with GST-NTL6(1-168), 0.196 E-score; in the assay with GST-ANAC019 NAC domain, 0.132 E-score; with GST-ANAC055(1-171), 0.213 E-score; with GST-ATAF1 NAC domain, 0.255 E-score; in [1] it was 0.366 E-score. Moreover, the binding signal with GST-NAP(1-166) came out at 0.204 E-score; with GST-NST2(1-184) it was 0.262 E-score; with GST-NTL8 NAC domain, 0.124 E-score; with GST-SND1(1-203), 0.436 E-score; with GST-VND3 NAC domain, 0.289 E-score; in the assay with GST-VND7 NAC domain, 0.226 E-score.
On to CTTACGTA, for which the binding signal with GST-ANAC092(1-176) is 0.423 E-score; with GST-NTL6(1-168), 0.161 E-score; with GST-ANAC019 NAC domain, 0.457 E-score; with GST-ANAC055(1-171) it was 0.421 E-score; in the assay with GST-ATAF1 NAC domain it was 0.407 E-score; in assay [1] it was 0.435 E-score. Moreover, the binding signal in the assay with GST-NAP(1-166) amounted to 0.363 E-score; with GST-NST2(1-184), 0.313 E-score; in the assay with GST-NTL8 NAC domain it was 0.219 E-score; with GST-SND1(1-203) it was 0.405 E-score; in the assay with GST-VND3 NAC domain, 0.43 E-score; with GST-VND7 NAC domain, 0.433 E-score.
As to ACGTAACA, the binding signal was determined as 0.438 E-score with GST-ANAC092(1-176); 0.133 E-score with GST-NTL6(1-168); 0.389 E-score with GST-ANAC019 NAC domain; 0.413 E-score in the assay with GST-ANAC055(1-171); 0.365 E-score in the assay with GST-ATAF1 NAC domain; 0.426 E-score in assay [1]. Further, the binding signal with GST-NAP(1-166) worked out at 0.417 E-score; with GST-NST2(1-184), 0.345 E-score; with GST-NTL8 NAC domain, 0.205 E-score; in the assay with GST-SND1(1-203), 0.409 E-score; with GST-VND3 NAC domain it was 0.41 E-score; with GST-VND7 NAC domain, 0.419 E-score.
CCACGTAA: the binding signal turned out to be 0.359 E-score with GST-ANAC092(1-176); 0.0826 E-score in the assay with GST-NTL6(1-168); 0.432 E-score with GST-ANAC019 NAC domain; 0.37 E-score with GST-ANAC055(1-171); 0.306 E-score with GST-ATAF1 NAC domain; 0.393 E-score in assay [1]. The binding signal with GST-NAP(1-166) is 0.308 E-score; with GST-NST2(1-184) it was 0.157 E-score; with GST-NTL8 NAC domain it was 0.167 E-score; in the assay with GST-SND1(1-203) it was 0.0962 E-score; in the assay with GST-VND3 NAC domain, 0.326 E-score; with GST-VND7 NAC domain, 0.341 E-score.
On to ACGTAAGC, for which the binding signal was found to be 0.42 E-score in the assay with GST-ANAC092(1-176); 0.133 E-score with GST-NTL6(1-168); 0.453 E-score with GST-ANAC019 NAC domain; 0.406 E-score in the assay with GST-ANAC055(1-171); 0.352 E-score with GST-ATAF1 NAC domain; 0.449 E-score in assay [1]. Moreover, the binding signal with GST-NAP(1-166) came out at 0.428 E-score; with GST-NST2(1-184), 0.298 E-score; with GST-NTL8 NAC domain it was 0.205 E-score; with GST-SND1(1-203), 0.368 E-score; in the assay with GST-VND3 NAC domain, 0.437 E-score; in the assay with GST-VND7 NAC domain, 0.431 E-score.
